The nature of experiment [1]: compounds binding Alexa647 anti-His antibody – biochemical, small-molecule microarray, 635 nm fluorescence, artefact control for SMM control protein annotation, primary screen (AID 1128).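 Note: score merges feature fluorescence with signal-to-noise for each printed compound spot.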 Particulars: higher = more signal.
Experiment [2] concerns Human papillomavirus type 1a E7 protein (residues 1-88). The experiment in a line: HPV1a E7 small-molecule binders, primary screen, biochemical, small-molecule microarray, residues 1-88, 635 nm (AID 1129). The following applies: small-molecule microarray binding, fluorescence 635 nm; higher = more signal.
Experiment [3] deals with Focal adhesion kinase 1 (Homo sapiens) (UniProt Q05397). Put plainly: PTK2 protein binding on printed compound slides – biochemical, small-molecule microarray, 635/667 nm fluorescence, BSA, DTT, primary screen (AID 1130).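 Note: composite of spot emission at 667 nm and signal to noise over triplicate slides.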 Particulars: 635 nm fluorescence, higher = more signal.
Chain of Focal adhesion kinase 1 (Homo sapiens) (Q05397 whole entry, looked up): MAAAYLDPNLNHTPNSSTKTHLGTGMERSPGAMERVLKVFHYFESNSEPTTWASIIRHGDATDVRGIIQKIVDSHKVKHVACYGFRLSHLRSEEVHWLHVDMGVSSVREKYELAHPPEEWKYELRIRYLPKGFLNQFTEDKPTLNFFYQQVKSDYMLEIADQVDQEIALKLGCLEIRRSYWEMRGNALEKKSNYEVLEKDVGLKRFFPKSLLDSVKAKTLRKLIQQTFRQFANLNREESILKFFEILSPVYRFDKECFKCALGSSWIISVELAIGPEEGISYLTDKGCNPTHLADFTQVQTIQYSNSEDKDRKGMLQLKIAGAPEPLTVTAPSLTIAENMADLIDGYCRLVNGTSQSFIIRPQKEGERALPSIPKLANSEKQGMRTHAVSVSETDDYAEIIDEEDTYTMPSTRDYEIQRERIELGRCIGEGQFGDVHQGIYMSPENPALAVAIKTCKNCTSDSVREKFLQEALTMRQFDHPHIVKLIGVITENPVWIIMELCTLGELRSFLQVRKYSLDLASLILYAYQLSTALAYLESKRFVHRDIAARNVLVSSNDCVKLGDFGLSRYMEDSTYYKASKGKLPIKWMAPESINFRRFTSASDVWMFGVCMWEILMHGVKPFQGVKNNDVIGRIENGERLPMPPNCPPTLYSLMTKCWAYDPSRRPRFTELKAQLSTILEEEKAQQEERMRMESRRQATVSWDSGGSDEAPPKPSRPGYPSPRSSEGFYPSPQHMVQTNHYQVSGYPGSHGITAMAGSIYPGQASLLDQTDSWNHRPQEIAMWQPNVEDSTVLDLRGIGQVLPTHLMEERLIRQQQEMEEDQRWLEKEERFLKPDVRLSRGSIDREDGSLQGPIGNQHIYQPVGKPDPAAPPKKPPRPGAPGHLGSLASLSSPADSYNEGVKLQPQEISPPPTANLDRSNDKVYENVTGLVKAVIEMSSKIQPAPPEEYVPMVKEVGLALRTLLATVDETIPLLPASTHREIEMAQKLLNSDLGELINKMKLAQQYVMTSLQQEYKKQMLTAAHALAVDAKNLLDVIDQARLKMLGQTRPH
Experiment [4] has as its system Fibrinogen (Alexa647-labelled). The experiment in a line: Alexa647-fibrinogen binding to printed small molecules – biochemical, small-molecule microarray, 635/667 nm fluorescence, artefact control for SMM control-protein annotation, profiling panel (AID 1131).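 Note: z-score merges 667 nm fluorescence with per-spot signal-to-noise over triplicate slides.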 Particulars: fibrinogen-A647 binding fluorescence, higher = more signal.
Experiment [5] deals with Follistatin (Homo sapiens) (UniProt P19883). The experiment in a line: FST protein binding to printed compounds – biochemical, small-molecule microarray, 635/667 nm fluorescence, primary screen (AID 1132). Particulars: 635 nm fluorescence, higher = more signal.
Chain of Follistatin (Homo sapiens) (P19883 whole entry, looked up): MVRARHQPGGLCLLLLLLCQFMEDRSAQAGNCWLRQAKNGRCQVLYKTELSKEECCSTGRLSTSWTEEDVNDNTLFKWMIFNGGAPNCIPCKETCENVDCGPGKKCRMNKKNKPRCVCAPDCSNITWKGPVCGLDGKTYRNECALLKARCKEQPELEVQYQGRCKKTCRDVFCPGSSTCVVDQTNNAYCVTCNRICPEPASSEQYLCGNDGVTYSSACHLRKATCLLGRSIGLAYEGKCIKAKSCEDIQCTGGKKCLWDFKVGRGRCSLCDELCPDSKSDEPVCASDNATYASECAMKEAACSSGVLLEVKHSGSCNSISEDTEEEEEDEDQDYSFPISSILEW
Experiment [6] has as its target Fibroblast growth factor 2 (Homo sapiens) (UniProt P09038). Put plainly: basic fibroblast growth factor binding to printed compounds – biochemical, small-molecule microarray, 635/667 nm fluorescence, primary screen (AID 1133). Particulars: FGF2, fluorescence 635/667, higher = more signal.
Experiment [7] in a line: JC-1 mitochondrial potential readout, lung cancer cells – cell-based, A549, JC-1 fluorescence, basal, 24 h, 100 nL, profiling panel (AID 1138).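 Note: A549 lung adenocarcinoma cells under basal conditions with no added stimulus; test concentration not given here.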 The following applies: higher = more signal.
The test system of another experiment is Lefty1. The experiment in a line: Lefty1 protein binding to printed compounds – biochemical, small-molecule microarray, 635/667 nm fluorescence, primary screen (AID 1139). Particulars: fluorescence 635/667, higher = more signal.
The test system of experiment [8] is wheat germ agglutinin (Triticum aestivum), Alexa647-labelled. The experiment in a line: Alexa647-WGA lectin binding to printed small molecules – biochemical, small-molecule microarray, 635/667 nm fluorescence, artefact control for SMM control-protein annotation, profiling panel (AID 1140).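 Note: score merges 667 nm feature emission with signal to noise over triplicate slides.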 Particulars: WGA-A647 binding, 635 nm fluorescence, higher = more signal.

Experiment [9] has as its target Luciferin 4-monooxygenase (Photinus pyralis) (UniProt P08659). The experiment in a line: inhibition of purified Photinus pyralis luciferase – biochemical, luminescence, purified enzyme, 2006 set, primary screen (AID 1141).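 Note: cell-free assay with purified firefly luciferase at 100 ng per well in PBS; test concentration not given here.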 Particulars: purified firefly luciferase, SteadyGlo luminescence, 30 min; higher = more signal, called active from +8 up or from −8 down.
In experiment [10] the test system is Wnt5a (protein binding on small-molecule microarray). Put plainly: small molecules binding Wnt5a protein – biophysical, small-molecule microarray, 635/667 nm fluorescence, primary screen (AID 1142).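 Note: fluorescence read at 667 nm with signal to noise per printed feature.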 Particulars: 635 nm fluorescence, higher = more signal.
The nature of experiment [11]: ATP-based viability of Huh7 replicon cells – cell-based, CellTiter-Glo luminescence, basal, 48 h, cytotoxicity control for HCV replication inhibitor project, primary screen (AID 1143).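 Note: Huh7 hepatoma cells carrying a hepatitis C replication reporter with no stimulus; test concentration not given here.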 Particulars: higher = more signal, called active from +8 up or from −8 down. (In general: A replicon is a self-replicating genome or part of one, used to study replication in cells.)
Experiment [12] can be described thus: Pseudomonas biofilm growth suppression – PAO1 strain, BacTiter-Glo luminescence, LB-PBS, primary screen (AID 1144). Particulars: P. aeruginosa PAO1 biofilm, 12 h, higher = more signal.
The nature of experiment [13]: basal CRE-LacZ reporter activity in PC12 – cell-based, unstimulated, primary screen (AID 1145). The following applies: no forskolin, luminescence, 4.5 h, higher = more signal, called active from +8 up or from −8 down.
Experiment [14] in a line: forskolin-driven CRE-LacZ activity in PC12 – cell-based, CRE-LacZ reporter, forskolin-stimulated, primary screen (AID 1146).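 Note: PC12 cells with 6xCRE LacZ reporter stimulated by forskolin 10 µM; beta-galactosidase reporter signal reflecting CREB driven transcription.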 The following applies: luminescence, 4.5 h, higher = more signal, called active from +8 up or from −8 down.
In experiment [15] the target is Streptavidin (Streptomyces avidinii) (UniProt P22629). The experiment in a line: compounds binding control protein streptavidin – biophysical, small-molecule microarray, 635/667 nm fluorescence, artefact control for SMM compound annotation, primary screen (AID 1147).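 Note: signal reflects streptavidin binding to arrayed compounds as a control protein.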 Particulars: higher = more signal.
Chain of Streptavidin (Streptomyces avidinii) (P22629 whole entry, looked up): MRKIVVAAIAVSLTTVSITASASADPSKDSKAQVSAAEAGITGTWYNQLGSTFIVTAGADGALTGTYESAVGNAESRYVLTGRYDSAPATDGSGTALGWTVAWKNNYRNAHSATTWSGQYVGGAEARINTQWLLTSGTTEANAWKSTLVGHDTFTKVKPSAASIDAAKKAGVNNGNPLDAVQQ
Experiment [16] can be described thus: probe aInhba binding on compound microarray – biochemical, small-molecule microarray, 635/667 nm fluorescence, primary screen (AID 1148).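 Note: score merges 667nm spot fluorescence with signal-to-noise for antibody binding to printed compounds.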 Particulars: higher = more signal.
The target in experiment [17] is Torsin-1A (Homo sapiens) (UniProt O14656). Put plainly: TOR1A wild-type binding on microarray – cell lysate, small-molecule microarray, lysate, 635/667 nm, primary screen (AID 1149). Particulars: COS7 hTOR1A-WT lysate, 635 nm fluorescence, higher = more signal.
Chain of Torsin-1A (Homo sapiens) (O14656 whole entry, looked up): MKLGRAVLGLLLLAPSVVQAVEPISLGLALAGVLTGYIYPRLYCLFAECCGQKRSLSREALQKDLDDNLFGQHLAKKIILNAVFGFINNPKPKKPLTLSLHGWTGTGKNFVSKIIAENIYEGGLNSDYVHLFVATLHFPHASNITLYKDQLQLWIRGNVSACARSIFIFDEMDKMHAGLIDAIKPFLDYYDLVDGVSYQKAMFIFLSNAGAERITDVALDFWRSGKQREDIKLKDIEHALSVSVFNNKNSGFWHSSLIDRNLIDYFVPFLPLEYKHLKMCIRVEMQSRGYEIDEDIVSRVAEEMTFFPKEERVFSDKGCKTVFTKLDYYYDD
Experiment [18] shares this target. Put plainly: torsin A mutant lysate binding on microarrays – cell lysate, small-molecule microarray, COS7 lysate, 635/667 nm fluorescence, primary screen (AID 1150).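 Note: score pools 667 nm emission and signal to noise measuring lysate protein binding.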 Particulars: COS7 hTOR1A mutant lysate, 635 nm fluorescence, higher = more signal.
The test system of experiment [19] is Sonic hedgehog protein (Shh). The experiment in a line: Sonic hedgehog microarray binding compounds – biochemical, small-molecule microarray, 635/667 nm fluorescence, primary screen (AID 1151).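 Note: Shh protein binding to compounds spotted on small-molecule microarray slides; score combines spot fluorescence intensity with signal-to-noise across triplicate slides.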 The following applies: 635 nm fluorescence, higher = more signal.

Molecules are shown by their SMILES. Active and inactive are the calls of the source. Unless noted, the rule behind the calls is not given here.

Chain of Luciferin 4-monooxygenase (Photinus pyralis) (P08659 whole entry, looked up): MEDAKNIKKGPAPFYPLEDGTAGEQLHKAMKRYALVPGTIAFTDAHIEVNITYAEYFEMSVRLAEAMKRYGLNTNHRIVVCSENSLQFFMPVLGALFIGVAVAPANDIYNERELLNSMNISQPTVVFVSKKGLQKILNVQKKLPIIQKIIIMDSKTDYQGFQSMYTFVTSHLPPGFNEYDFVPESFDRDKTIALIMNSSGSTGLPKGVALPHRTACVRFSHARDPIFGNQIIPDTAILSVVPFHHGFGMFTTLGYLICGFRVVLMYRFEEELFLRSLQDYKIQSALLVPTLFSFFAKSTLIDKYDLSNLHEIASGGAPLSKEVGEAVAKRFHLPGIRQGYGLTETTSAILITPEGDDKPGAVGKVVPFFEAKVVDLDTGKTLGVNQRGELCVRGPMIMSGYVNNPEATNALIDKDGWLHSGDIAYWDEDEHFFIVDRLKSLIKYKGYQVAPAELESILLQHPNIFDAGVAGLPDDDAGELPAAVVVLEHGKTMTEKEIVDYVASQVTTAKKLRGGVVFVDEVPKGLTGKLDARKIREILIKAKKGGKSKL
Chain of Fibroblast growth factor 2 (Homo sapiens) (P09038 whole entry, looked up): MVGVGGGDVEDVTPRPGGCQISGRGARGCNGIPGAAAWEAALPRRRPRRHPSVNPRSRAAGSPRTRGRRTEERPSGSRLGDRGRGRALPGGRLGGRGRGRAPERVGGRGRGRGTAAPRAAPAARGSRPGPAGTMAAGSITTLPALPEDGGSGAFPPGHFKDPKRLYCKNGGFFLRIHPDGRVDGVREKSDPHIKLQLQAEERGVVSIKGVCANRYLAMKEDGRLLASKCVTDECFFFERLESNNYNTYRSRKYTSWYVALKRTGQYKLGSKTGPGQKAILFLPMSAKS

For `COc1cc2c(cc1OC)CN(C(=O)[C@@H]1[C@H]3C(=O)O[C@H](c4ccccc4)[C@H](c4ccccc4)N3[C@H](c3ccc(O)cc3)[C@@]13C(=O)Nc1ccc(C#CC4(O)CCCCCC4)cc13)CC2`, the composite z-score stood at 2.4 in [1]; 1.25 in [2]; 0.592 in experiment [3]; 0.924 in experiment [4]; 1.14 in experiment [5]; 1.35 in experiment [6]. The composite z-score with Lefty1 is 0.999; in experiment [8], 0.137; in experiment [10] it was 0.382; in [15], 1.06; in [16], -0.287; with Torsin-1A (Homo sapiens) [17], 0.287. In addition, the values for the composite z-score (in the experiment with Torsin-1A (Homo sapiens) [18]; in experiment [19]) were 0.787 and 1.91, respectively. The z-score in experiment [7] was -0.373; in experiment [9] it was -0.798 (inactive); in experiment [11] it was -0.292 (inactive); in [12], -0.37 (inactive); in [13] it was -0.168 (inactive); in [14], -0.65 (inactive).

Turning to `COc1ccc([Si](C)(C)[C@H]2[C@H](CCO)O[C@@]3(C(=O)N(Cc4ccc(N5C(=O)COc6ccccc65)cc4)c4ccccc43)[C@@H]2C)cc1`, the composite z-score in [1] is 1.04; in [2] it was 0.0091; in [3], -0.187; in [4], 0.27; in [5] it was -0.566; in experiment [6], -0.684. Besides, the composite z-score in the experiment on Lefty1 is -0.072; in experiment [8], 0.484; in experiment [10], -0.516; in experiment [15] it was -0.314; in [16] it was -0.128; in the experiment with Torsin-1A (Homo sapiens) [17], -1.06. The composite z-score in the experiment with Torsin-1A (Homo sapiens) [18] was -0.89; in experiment [19] it was -0.15. In addition, the z-score in [7] was 0.272; in experiment [9] it was 0.0706 (inactive); in experiment [11], -6.62 (inactive); in [12], -1.32 (inactive); in [13], -0.766 (inactive); in experiment [14], -0.706 (inactive).

With `COCCCNC(=O)[C@@]1(Cc2ccccc2N=[N+]=[N-])N=C(c2ccc(OCCCO)cc2)O[C@H]1c1ccccc1N=[N+]=[N-]`, the composite z-score in [1] was found to be 1.73; in experiment [2] it was 1.22; in [3], 0.912; in [4] it was 0.849; in experiment [5] it was 1.25; in experiment [6], 0.836. Also, the composite z-score is -0.0542 in the experiment on Lefty1; 1.02 in experiment [8]; 0.266 in [10]; 1.14 in [15]; 0.3 in [16]; 0.328 with Torsin-1A (Homo sapiens) [17]. Further, the figures for the composite z-score (with Torsin-1A (Homo sapiens) [18]; in [19]) were 1.05 and -0.319, respectively. Besides, the z-score was 0.332 in [7]; -3.37 (inactive) in experiment [9]; -4.63 (inactive) in experiment [11]; -0.557 (inactive) in [12]; 0.834 (inactive) in experiment [13]; -0.803 (inactive) in [14].

For the molecule `COCCOC(=O)N1C(=O)[C@@]2(c3cc(C#CC4(O)CCCCCC4)ccc31)[C@H](c1ccc(O)cc1)N1[C@H](c3ccccc3)[C@H](c3ccccc3)OC(=O)[C@H]1[C@@H]2C(=O)Nc1nc2ccccc2s1`, the composite z-score worked out at 0.84 in experiment [1]; 1.19 in [2]; 0.482 in [3]; 0.97 in experiment [4]; 1.18 in experiment [5]; 1.05 in experiment [6]. The composite z-score in the experiment with Lefty1 turned out to be 0.562; in [8], 0.227; in experiment [10], 0.513; in experiment [15], 1.19; in experiment [16], 0.741; in the experiment with Torsin-1A (Homo sapiens) [17], 0.549. Besides, the values for the composite z-score (in the experiment with Torsin-1A (Homo sapiens) [18]; in experiment [19]) were 0.821 and 1.35, respectively. For the same molecule, the z-score was -1.85 in experiment [7]; -0.715 (inactive) in [9]; -0.073 (inactive) in experiment [11]; 0.505 (inactive) in [12]; 1.42 (inactive) in experiment [13]; 4.93 (inactive) in experiment [14].

Turning to `CCCN1C(=O)[C@]2(CCS(=O)(=O)c3ccccc3)N=C(c3ccc(OCCCO)cc3)O[C@@H]2c2ccccc21`, the composite z-score in experiment [1] is 1.02; in experiment [2], 1.21; in experiment [3] it was 0.554; in [4], 0.967; in experiment [5] it was 0.958; in experiment [6] it was 0.408. Also, the composite z-score in the experiment with Lefty1 was 0.576; in [8], 0.737; in [10], 0.419; in experiment [15], 1.24; in experiment [16] it was 0.0475; in the experiment with Torsin-1A (Homo sapiens) [17], 1.33. Also, the composite z-score with Torsin-1A (Homo sapiens) [18] was found to be 1.24; in experiment [19] it was 1.13. Also, the z-score was 0.535 in [7]; 0.54 (inactive) in experiment [9]; -4.93 (inactive) in experiment [11]; -1.32 (inactive) in experiment [12]; -0.254 (inactive) in experiment [13]; -1.53 (inactive) in [14].
